Compound activity (PubChem BioAssay)
DTT redox prof – compounds producing H2O2 with reducing agent – biochemical, NIH compound library profiling, artefact control for MLSCN library redox annotation, primary screen. DTT-dependent redox cycling H2O2, phenol red/HRP absorbance; 100% = 100 µM peroxide control, 0% = buffer. activation, % at 10 µM. 200,000 tested, 0.03% active;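 active = activation of at least 50% relative to the plate's high and low controls in the primary single-dose screen; inactive = activation below 50%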;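 note: compound incubated with DTT at 0.8 mM final as the reducing agent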
p47phox inh – p47phox/p22phox peptide binding inhibitors, primary screen, biochemical, uHTS, NADPH oxidase regulatory subunit. inhibition, % at 24.7 µM. fluorescence polarization, 2 h. 220,000 tested, 0.53% active;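 active = inhibition above about 30%, limit read from the data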
Target sequence (P14598 whole entry, looked up): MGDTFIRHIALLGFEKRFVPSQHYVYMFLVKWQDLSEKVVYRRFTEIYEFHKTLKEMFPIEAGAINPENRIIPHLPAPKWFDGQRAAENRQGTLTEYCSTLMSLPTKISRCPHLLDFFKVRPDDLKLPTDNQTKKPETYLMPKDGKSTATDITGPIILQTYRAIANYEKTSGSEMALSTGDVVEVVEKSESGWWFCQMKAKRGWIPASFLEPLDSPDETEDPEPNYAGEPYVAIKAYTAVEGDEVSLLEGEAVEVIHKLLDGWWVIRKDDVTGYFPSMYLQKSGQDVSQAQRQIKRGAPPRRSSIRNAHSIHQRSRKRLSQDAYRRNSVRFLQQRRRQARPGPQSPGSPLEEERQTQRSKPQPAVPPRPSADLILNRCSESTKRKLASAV
Arbovirus anti – antivirals against arbovirus infection, primary screen, cell-based, full library, 10K replicate subset; AID 1251, 2008; inhibition, % at 10 µM; 200,000 tested, 0.37% active; arbovirus infection cell-based antiviral screen; in the data active = inhibition above about 30%
Autophagy HCS – autophagy modulators in MEF cells, primary screen, imaging, high-content, MEF GFP-LC3; 190,000 tested, 0.98% active; calls only at 10 µM (by protocol); MEF GFP-LC3 puncta imaging; test concentration mostly 10 µM;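 active = percentage of spot-positive cells more than 3 SD above its plate mean, without a fluorescence outlier flag or 80% toxicity; inconclusive = no clear call, values can overlap the other calls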
Insulin prom up – insulin promoter activators in MIN6 cells, imaging, high-content screening, mouse beta cells. z-score at 5 µM. MIN6 insulin promoter-GFP reporter; stronger effect = higher value. AID 1625, 2009. 190,000 tested, 0.3% active;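 active = z-score above 3 at 5 µM with at least 500 cells counted in the well; inconclusive = wells under 500 cells, flagged as cytotoxic or low count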
Efa HMGR inh – inhibitors of E. faecalis class II HMGR, primary screen, biochemical, Enterococcus faecalis; purified E. faecalis HMGR, NADPH absorbance 340 nm kinetic; inhibition, % at 10 µM; 190,000 tested, 0.41% active;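 active = inhibition above a set limit, the median over all tested compounds plus 3 SD, cut at about 9.5% in these data; inconclusive = no clear call, values can overlap the other calls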;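 note: enzyme runs in reverse so mevalonate oxidation gives rising NADPH absorbance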
Redox H2O2 DR – generates H2O2 by DTT-dependent redox cycling, confirmed in dose response. shares compounds with DTT redox prof. phenol red-HRP absorbance. EC50, µM. 60 tested, 40% active. AID 1234;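 active = EC50 under a set limit for hydrogen peroxide production with the reducing agent DTT present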
Large screens that a line does not name were inactive (follow-up assays come after a bar, where shown). This is a sample that favours compounds with a hit; in the whole collection about 2.2% have one here.

O=C(Nc1ccc(Cl)cc1)O/N=C(\c1ccccc1)c1ccccn1	none
CCCCn1c(O)c(/C=C/C=Nc2ccccc2)c(=O)[nH]c1=O	none
O=C1C(=O)c2ccccc2-c2ccccc21	DTT redox prof 284.5, Insulin prom up inconclusive | Redox H2O2 DR 0.71
Cc1nc2c(=O)n(C)c(=O)nc-2n(C)n1	DTT redox prof 292.7, Insulin prom up inconclusive, Efa HMGR inh 10.3 | Redox H2O2 DR 2.76
C/C(=C\c1ccc(N(C)C)cc1)[N+](=O)[O-]	none
COc1nc(NCC2CCCO2)nc(N2CC3CC(C2)c2cccc(=O)n2C3)n1 (centres undefined)	none (no result: DTT redox prof, Arbovirus anti, Autophagy HCS, Efa HMGR inh)
CCN(CC)c1ccc(/C=N/c2sc3c(c2C#N)C2CCN3CC2)c(O)c1	p47phox inh 74, Autophagy HCS inconclusive (no result: Insulin prom up)
CCn1c(O)c(C=NCc2cccs2)c(=O)[nH]c1=O	none (no result: Insulin prom up)
COc1ccc(Oc2cc(NC(=O)c3nn(C)cc3[N+](=O)[O-])cc([N+](=O)[O-])c2)cc1	Autophagy HCS active
CN(C)CCNC(=O)c1cccn(Cc2cccc(C(F)(F)F)c2)c1=O	Autophagy HCS active
Cc1ccccc1C1=NCC(=S)Nc2ccc(Cl)cc21	Efa HMGR inh 10 (no result: Insulin prom up)
Cc1ccc2c(c1)C1CN(C)CCC1N2C(=O)c1cccnc1Cl (centres undefined)	none (no result: DTT redox prof, Arbovirus anti, Autophagy HCS, Efa HMGR inh)
O=S(=O)(c1ccccc1)N1CCCCC1c1cccnc1 (centres undefined)	p47phox inh 43
CCn1nc(-c2ccccc2)nc2c(=O)n(C)c(=O)nc1-2	DTT redox prof 139.8, Insulin prom up inconclusive | Redox H2O2 DR 0.9
COc1ccccc1/C=C1/C(=N/O)C2CCN1CC2	none
N=Cc1c(O)n(-c2ccccc2)c(=O)n(-c2ccccc2)c1=O	none (no result: DTT redox prof, Arbovirus anti, Autophagy HCS, Efa HMGR inh)
Cc1ccccc1NP(=O)(Oc1ccccc1F)Oc1ccccc1F	none
O=C(C1CC(=O)N(C2CCCCCCC2)C1)N1CCC2(CC1)OCCO2 (centres undefined)	p47phox inh 35
Cc1cc2ccccc2c(=O)n1CC(=O)NCC(=O)N1CCC2(CC1)OCCO2	Autophagy HCS active
